Test results reported in PubChem BioAssay (NCI).
Compounds without any hit were thinned out: in the full panel of roughly 79,000, 15% have a hit. Values without a mark were called inactive. Activity calls are given as the source filed them. No stated cut-off is given here; in the data, active means growth inhibition above about 70%; inactive means the rest.

Assays:
[1] = NCI Yeast Anticancer Drug Screen. Data for the rad50 strain (AID 155);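 further: 0% = growth of vehicle-only cultures of the same strain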; details: S. cerevisiae rad50 strain growth inhibition, stronger effect = higher value
Summary of the method: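 Inhibition values express reduced yeast growth in compound-treated cultures relative to vehicle-treated controls.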

[2] = NCI Yeast Anticancer Drug Screen. Data for the mec2-1 strain (AID 157); details: S. cerevisiae mec2-1 strain, stronger effect = higher value
Summary of the method: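 Readout is yeast growth inhibition, normalised to vehicle-treated controls, in the mec2-1 strain exposed to compound.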

[3] = NCI Yeast Anticancer Drug Screen. Data for the sgs1 mgt1 strain (AID 161);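 further: 0% = growth of cultures given vehicle only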; details: S. cerevisiae sgs1 mgt1 strain, stronger effect = higher value
Summary of the method: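 This yeast growth screen uses a strain with defined DNA-repair lesions; compound-treated growth is compared with vehicle-treated growth.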

[4] = NCI Yeast Anticancer Drug Screen. Data for the cln2 rad14 strain (AID 165);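 further: 0% = growth equal to vehicle treated cultures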; details: S. cerevisiae cln2 rad14 strain, stronger effect = higher value
Summary of the method: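 Relative to vehicle controls, growth inhibition of compound-treated cln2 rad14 yeast was recorded.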

[5] = NCI Yeast Anticancer Drug Screen. Data for the bub3 strain (AID 167); details: S. cerevisiae bub3 mutant strain, stronger effect = higher value
Summary of the method: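 Steps: expose the mutant yeast strain to compound; grow alongside vehicle-treated cultures; measure growth; express inhibition against the vehicle cultures.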

[6] = NCI Yeast Anticancer Drug Screen. Data for the mlh1 rad18 strain (AID 175); details: S. cerevisiae mlh1 rad18 strain growth inhibition, stronger effect = higher value
Summary of the method: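 Test agents were incubated with a yeast strain of defined genotype (DNA damage repair defect). Inhibition of growth was derived by comparison with vehicle-exposed cultures.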

[7] = at 5.0 µM (retest, dose inferred, filed as 0.5)
[8] = at 50.0 µM (retest, dose inferred, filed as 5.0)

Row | Compound | growth inhibition [1, 7] | growth inhibition [1, 8] | growth inhibition ([1]; at 50.0 µM) | growth inhibition [2, 7] | growth inhibition [2, 8] | growth inhibition ([2]; at 50.0 µM) | growth inhibition [3, 7] | growth inhibition [3, 8] | growth inhibition ([3]; at 50.0 µM) | growth inhibition [4, 7] | growth inhibition [4, 8] | growth inhibition ([4]; at 50.0 µM) | growth inhibition [5, 7] | growth inhibition [5, 8] | growth inhibition ([5]; at 50.0 µM) | growth inhibition [6, 7] | growth inhibition [6, 8] | growth inhibition ([6]; at 50.0 µM)
1 | C/C=C/C(=O)NCC(C(C)C)/[N+]([O-])=N/O (configuration not stated) | 94% (active) | 95% (active) | 91.8% (active) | 95% (active) | 95% (active) | 93.3% (active) | 97% (active) | 97% (active) | 93.3% (active) | 80% (active) | 82% (active) | 91.2% (active) | 87% (active) | 86% (active) | 91.8% (active) | 97% (active) | 97% (active) | 91.9% (active)
2 | c1cc2c(cc1CCCCCCCCCCc1ccc3c(c1)CCC3)CCC2 | -4% | -5% | 2.75% | -13% | -8% | 3.85% | 9% | 2% | 3.3% | -4% | 0% | 79.8% (active) | -6% | -2% | 2.95% | -2% | -38% | 10.6%
3 | Brc1ccc2[nH]c3ccccc3c2c1 | 2% | 33% | 57.7% | -4% | 67% | 44.9% | -3% | 47% | 86.8% (active) | -2% | 65% | 54.2% | 3% | 57% | 55.2% | 4% | 75% (active) | 90% (active)
4 | O=[N+]([O-])c1cc(C(F)(F)F)cc([N+](=O)[O-])c1N1CCCC(n2cccc2)C1 (configuration not stated) | -11% | 21% | 34.6% | -6% | 19% | 45.8% | -4% | 26% | 58.3% | 7% | 28% | 34.1% | -9% | 55% | 71.2% (active) | 1% | 33% | 47.9%
5 | COc1cc(CSc2ccc(O)cc2)cc(OC)c1OC | -3% | 34% | 79.1% (active) | -18% | -16% | 84.3% (active) | -24% | 29% | 84.9% (active) | -18% | 4% | 50% | -13% | 21% | 81.8% (active) | -5% | -4% | 82.3% (active)
6 | Fc1cccc(NC(=S)SCc2ccc(Cl)cc2)c1 | 20% | 98% (active) | 99.4% (active) | 15% | 98% (active) | 99.7% (active) | 12% | 99% (active) | 99.7% (active) | -6% | 99% (active) | 99.5% (active) | 10% | 98% (active) | 99.5% (active) | 23% | 99% (active) | 99.6% (active)
7 | CCS(=O)(=O)c1ccc(NC(=O)OC2CCCCCCC2)cc1 | 5% | 89% (active) | 95.8% (active) | 16% | 86% (active) | 80.6% (active) | 11% | 74% (active) | 65.5% | -50% | 88% (active) | 88.8% (active) | 6% | -30% | 95.2% (active) | 6% | 90% (active) | 91.6% (active)
8 | Cc1ccsc1/C=N/Nc1cc(C)c2cccc(C)c2n1 | 1% | 47% | 48.5% | -23% | 21% | 30.3% | -11% | 24% | 48.4% | 4% | 38% | 33.8% | -12% | 63% | 15.4% | -8% | 57% | 63.2%
9 | O=P(N=P(c1ccccc1)(c1ccccc1)c1ccccc1)(c1ccccc1)c1ccccc1 | 70% (active) | 96% (active) | 88% (active) | 60% | 99% (active) | 91.6% (active) | 49% | 99% (active) | 79% (active) | 40% | 98% (active) | 92.5% (active) | 62% | 99% (active) | 87.2% (active) | 71% (active) | 98% (active) | 88.7% (active)
10 | O=c1ssc(=Nc2ccc(Cl)cc2)n1-c1ccc(Cl)cc1 | 77% (active) | 99% (active) | 98.5% (active) | 57% | 99% (active) | 99.4% (active) | 95% (active) | 99% (active) | 98.2% (active) | 16% | 99% (active) | 87.9% (active) | 74% (active) | 99% (active) | 99.5% (active) | 30% | 99% (active) | 98% (active)
11 | CCC[CH2][Sn]([CH2]CCC)([O]C(=O)c1cc(OC)c(OC)cc1OC)[O]C(=O)c1cc(OC)c(OC)cc1OC | 88% (active) | 88% (active) | 89.8% (active) | 90% (active) | 90% (active) | 91.5% (active) | 87% (active) | 87% (active) | 90.1% (active) | 79% (active) | 79% (active) | 91.2% (active) | 85% (active) | 85% (active) | 87.2% (active) | 84% (active) | 84% (active) | 89.5% (active)
12 | BrC1(c2ccccc2)C[n+]2c(-c3ccccc3)cc(-c3ccccc3)cc2-c2ccccc21 (configuration not stated) | 95% (active) | 99% (active) | 89.8% (active) | 96% (active) | 99% (active) | 91.5% (active) | 97% (active) | 98% (active) | 91.2% (active) | 95% (active) | 99% (active) | 91.2% (active) | 37% | 98% (active) | 89.4% (active) | 97% (active) | 99% (active) | 91% (active)
13 | O=S(=O)(O)C(O)c1ccc2ccc3cccc4ccc1c2c34 (configuration not stated) | 12% | 95% (active) | 94.4% (active) | -2% | 96% (active) | 95.3% (active) | 4% | 92% (active) | 67.8% | -4% | 84% (active) | 77.5% (active) | -3% | 94% (active) | 97.5% (active) | 3% | 95% (active) | 97% (active)
14 | Cc1ccc(NC(=O)CCC(=O)CC(=O)C(C)(C)C)cc1C | 16% | 7% | 1.1% | 2% | -2% | -14.3% | 13% | 3% | -13.8% | -5% | 4% | 34.8% | -6% | 3% | -7.9% | -2% | -4% | -15.7%
15 | Brc1ccc(-c2c3ccccc3cc3c2ccc2ccccc23)cc1 | 1% | -14% | 42.9% | 1% | -10% | 30.2% | 2% | 1% | 47.8% | -2% | -24% | 74.5% (active) | -5% | 26% | 38.1% | -4% | -9% | 47.1%
16 | Cn1c(=O)c2c(O)c(-c3ccccc3)c(=O)n3c4ccccc4n(c1=O)c23 | 19% | 48% | 51.3% | 21% | 51% | 27.6% | 28% | 68% | 64.5% | 7% | 34% | 19.7% | 10% | 30% | 25.9% | 18% | 59% | 50.1%
17 | CCOc1ccccc1C(=O)Nc1cc(C)nn1-c1ccccc1 | 5% | 4% | 29.4% | 7% | 4% | 99.2% (active) | 7% | 6% | 99.4% (active) | 0% | -1% | 98.8% (active) | -1% | -3% | 99.3% (active) | -1% | 0% | 99.5% (active)
18 | COc1ccc2c(c1)nc1ccc(Cl)cc1[n+]2C | -6% | 61% | 82.2% (active) | 2% | 64% | 84.1% (active) | -2% | 55% | 82.2% (active) | -7% | 52% | 83.1% (active) | 7% | 70% (active) | 92.2% (active) | 6% | 66% | 89% (active)
19 | CC(C)(Br)C(Br)C(=O)C(Br)C(C)(C)Br (configuration not stated) | -1% | 8% | 52.2% | -2% | 26% | 48.6% | -4% | 31% | 63.6% | -2% | 15% | -7.9% | -2% | 40% | 19.6% | -1% | 31% | 69%
